Inconclusive results are not listed. Calls of active or inactive are those of the source. Calls follow the shape of the dose curve; as a rule, active = well fitted cell-killing curve with a large enough effect; inconclusive = small, poorly fitted or top-dose-only effect, or effect the other way; inactive = no such curve, though single readings can be large or run the other way.
Potency is read from the fitted curve at half-maximal effect.

The assay in a line: Viability qHTS for spleen associated tyrosine kinase inhibitor (SYKi) naive MV4-11 cells (AID 1963823). Also: nearly all actives have a fitted effect of over 40% in size. Conditions: MV4-11 AML viability, CellTiter-Glo luminescence, 72 h; series mostly up to 45 µM. The gist of the method: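 Compounds were dispensed acoustically onto plates, MV4-11 cells (SYKi-naive) added at 500 per well, and plates incubated 72 hr at 37 C. CellTiter-Glo was added and luminescence measured after 10 min.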
In general terms: qHTS replaces the single test concentration by a dilution series.
Consider `COc1ccc([C@H]2OC[C@H]3O[C@@H](O[C@H]4[C@@H]2NC[C@@H]4O)[C@H](O)[C@H]3O)cc1`, for which the Potency is 0.64 µM (active).
As for `CO[C@H]1O[C@@H]2O[C@]3(C)CC[C@H]4[C@H](C)CC[C@@H]([C@H]1C)[C@@]24OO3`, the Potency is 1.84 µM (active).
Regarding `COCC1OC(OC(C)(C)C2CCC3(C)C=C(C4CCC5C4(C)CC(O)C4OC(C(C)(C)OC6OC(CO)C(O)C(O)C6NC(C)=O)CCC45C)CCC3O2)C(NC(C)=O)C(O)C1O` (stereo not drawn), the viability (% of control) is 92.4% [at 9.25 µM] (inactive).
In the case of `O=C1NC(Cc2ccc(O)cc2)C(=O)N2CCCC12` (stereo not drawn), the Potency entry was “inactive”.
On the same count and under the same terms, then `C/C=C/C=C/C=C/C(=O)O[C@@H]1C=C(CO)C(O)(C(=O)O)[C@@]2(C)CCCC(C)(C)[C@H]12` (stereo partly drawn), with “inactive”.
With `COc1ccccc1-n1c(SCC(=O)Nc2nc3ccc(C)cc3s2)nc2c(c1=O)SCC2`, the Potency result was “inactive”.
Consider `CNc1nc(-c2ccc3c(N)n[nH]c3c2)cc(N2CC(C(=O)NC3CCCCC3)CCC2C)n1` (stereo not drawn), for which the Potency is 2.31 µM (active).
With `COC(=O)C1=COC(OC2OC(CO)C(O)C(O)C2O)C2C(C)C(OC(=O)/C=C/c3ccc(O)cc3)C(O)C12` (stereo not drawn), the Potency result was “inactive”.
On to `C=C(C)C1CCC2(C(=O)O[C@@H]3O[C@H](CO[C@@H]4O[C@H](CO)[C@@H](O)[C@H](O)[C@H]4O)[C@@H](O)[C@H](O[C@@H]4O[C@@H](C)[C@H](O)[C@@H](O)[C@H]4O)[C@H]3O)CCC3(C(=O)O)C(CCC4C5(C)CCC(O)C(C)(C)C5CCC43C)C12` (stereo partly drawn), for which the viability (% of control) is 84.2% [at 9.25 µM] (inactive).
Consider `O=C1NC2CCc3nc4ccccc4c(=O)n3C2=Nc2ccccc21` (stereo not drawn), for which the Potency entry was “inactive”.
On the same count and under the same terms, then `C=C1C(=O)OC2C1CCC(=C)C1CC(OC(C)=O)C(=C)C12` (stereo not drawn), with 3.26 µM (active).
On to `COc1ccc(CCc2nc3cc(-c4c(C)noc4C)ccc3n2CC(C)N2CCOCC2)cc1Cl` (stereo not drawn), for which the Potency was 4.11 µM (active).
Take `C[C@@H]1O[C@@H](O[C@H]2[C@H](O[C@H]3CC[C@@]4(C)C(CC[C@]5(C)C4CC=C4C6CC(C)(C)CC[C@]6(C(=O)O[C@@H]6O[C@H](CO[C@@H]7O[C@H](CO)[C@@H](O[C@@H]8O[C@@H](C)[C@H](O)[C@@H](O)[C@H]8O)[C@H](O)[C@H]7O)[C@@H](O)[C@H](O)[C@H]6O)CC[C@]45C)[C@]3(C)CO)OC[C@H](O)[C@@H]2O)[C@H](O)[C@H](O)[C@H]1O` (stereo partly drawn): the viability (% of control) was 69.6% [at 9.25 µM] (inactive).
As to `COc1ccc(CCC(=O)c2c(O)cc(O[C@@H]3O[C@H](CO)[C@@H](O)[C@H](O)[C@H]3O[C@@H]3O[C@@H](C)[C@H](O)[C@@H](O)[C@H]3O)cc2O)cc1O`, the Potency entry was “inactive”.
Still for that read-out and setting: then `CC(=O)N[C@@H](CC(C)C)C(=O)N[C@@H](CCC(=O)O)C(=O)N[C@@H](CCC(=O)O)C(=O)N[C@@H](CC(=O)O)C(=O)Nc1ccc2c(C(F)(F)F)cc(=O)oc2c1`, with “inactive”.
Regarding `CC1(C)CCC2(C(=O)OC3OC(COC4OC(CO)C(O)C(O)C4O)C(O)C(O)C3O)CCC3(C)C(=CCC4C5(C)CCC(OC6OCC(O)C(O)C6O)C(C)(C)C5CCC43C)C2C1O` (stereo not drawn), the viability (% of control) is 56.1% [at 9.25 µM] (inactive).
On to `CC(C)=C1CC2[C@](C)(CC[C@@H](OC(=O)C3(C)OC3C)[C@@]2(C)O)CC1=O` (stereo partly drawn), for which the Potency entry is “inactive”.
In the case of `CC(=O)OC/C(=C/C(=O)O)CC[C@@H]1C(C)=CC(=O)[C@@H]2C(C)(C)CCC[C@@]12C`, the Potency entry was “inactive”.
Consider `CC1(C)CC[C@@]2(C(=O)O[C@@H]3O[C@H](CO)[C@@H](O)[C@H](O)[C@H]3O)C(C1)C1=CCC3[C@@]4(C)CC[C@@H](O[C@@H]5O[C@H](C(=O)O)[C@@H](O[C@@H]6OC[C@@H](O)[C@H](O)[C@H]6O)[C@H](O[C@@H]6OC[C@](O)(CO)[C@H]6O)[C@H]5O)C(C)(C)C4CC[C@@]3(C)[C@]1(C)C[C@H]2O` (stereo partly drawn), for which the viability (% of control) was 11.6% [at 9.25 µM] (inactive).
In the case of `C/C=C/c1ccc(O[C@@H]2O[C@H](CO)[C@@H](O)[C@H](O)[C@H]2O)c(OC)c1`, the Potency result is “inactive”.
Take `COC1CC(O[C@H]2CC[C@]3(C)C4CC[C@@]5(C)C(=O)[C@]4(CC[C@@H]3C2)CC[C@@H]5C2=CC(=O)OC2)OC(C)C1OC1OC(COC2OC(CO)C(O)C(O)C2O)C(O)C(O)C1O` (stereo partly drawn): the Potency is 1.1 µM (active).
Regarding `COc1cc(C(=O)OC[C@H]2O[C@H](O[C@@]3(CO)O[C@@H](CO)[C@H](O)[C@H]3O)[C@H](O)[C@@H](O)[C@@H]2O)ccc1O`, the Potency entry is “inactive”.
Turning to `CC[C@@H]1C(=O)O[C@]23C=C[C@@H]4C(C(=O)OC)=CO[C@H](O[C@@H]12)[C@@H]43`, the Potency is 3.66 µM (active).

The record behind these values is PubChem BioAssay (NCATS).
